ELG1 genotoxic = induces genotoxicity in HEK293T cells with luciferase-tagged ELG1; HEK293T ELG1-luciferase reporter, luminescence, 16 h; Potency, µM (highest dose often 46 µM), actives largely listed as activators; actives 1.3% (n = 330,000); AID 504466; note: nearly all actives have a fitted effect of over 60% in size
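16 hr compound incubation (37 °C, 5% CO2) of HEK293T cells carrying luciferase-tagged ELG1; luciferase then measured by ONE-Glo luminescence after 30 min at RT.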
SMN2 splice up = increases expression of the SMN2 splice variant | HEK293 SMN2-luciferase splicing reporter, luminescence, 30-36 h | Potency, µM (titrated, usually from 46.1 µM), most hits filed as activators | actives 2.8% (n = 210,000) | AID 1458; note: nearly all actives have a fitted effect of over 55% in size
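HEK293 cells carry an SMN2 […]–luciferase reporter in which exon 7 inclusion puts luciferase in frame. Cells were plated 10-12 h before compound addition, then incubated 30-36 h at 37C. ONE-Glo luminescence was read; sodium butyrate at 4.5 mM final served as control.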
p53 reactivation = mutant p53 re-activation in reporter cells; H1299 p53-A138V BP100-luciferase reporter, luminescence, 24 h; actives 0.063% (n = 320,000); AID 504706; Potency, µM (titrated, usually from 92.2 µM), usual class: activators; note: nearly all actives have a fitted effect of over 45% in size
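p53-null H1299 cells stably carrying temperature-sensitive p53-A138V and a BP100-luciferase reporter were pinned with compounds (4-point, 1:5 series) and held 24 hrs at 37 deg C. Luminescence was read 10 min after detection reagent.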
NPC1 promoter act = activators of NPC1 promoter; Huh7 NPC1 promoter luciferase reporter, 24 h; Potency, µM (doses to about 9.22 µM), actives largely listed as activators; actives 2.4% (n = 320,000); note: nearly all actives have a fitted effect of over 60% in size
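Quantitative HTS used a cell-based reporter: Huh7 cells stably bearing the NPC1 promoter upstream of luciferase were treated with compounds for 24 h, and promoter activation was read as luminescence.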
Rab9 promoter act = Rab9 promoter activation; AID 485297; actives 2.8% (n = 320,000); Potency, µM (highest dose often 9.22 µM), most hits filed as activators; Huh7 Rab9 promoter-luciferase reporter, luminescence, 24 h; note: nearly all actives have a fitted effect of over 60% in size
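Huh7 cells stably carrying a Rab9 promoter-luciferase reporter, 1500 cells per well in OP-MEM I with 10% FBS, treated with compound 24 hours at 37C. Luciferase activity read by luminescence after 10 minutes with Amplite reagent.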
FLuc counter = inhibits or activates purified firefly luciferase, miR-21 counter-screen. P08659. purified FLuc, Km substrates, luminescence inhibition. Potency, µM (top dose mostly 57.5 µM), usual class: inhibitors. actives 6.9% (n = 360,000). AID 588342; note: nearly all actives have a fitted effect of over 55% in size
Target sequence (P08659 whole entry, looked up): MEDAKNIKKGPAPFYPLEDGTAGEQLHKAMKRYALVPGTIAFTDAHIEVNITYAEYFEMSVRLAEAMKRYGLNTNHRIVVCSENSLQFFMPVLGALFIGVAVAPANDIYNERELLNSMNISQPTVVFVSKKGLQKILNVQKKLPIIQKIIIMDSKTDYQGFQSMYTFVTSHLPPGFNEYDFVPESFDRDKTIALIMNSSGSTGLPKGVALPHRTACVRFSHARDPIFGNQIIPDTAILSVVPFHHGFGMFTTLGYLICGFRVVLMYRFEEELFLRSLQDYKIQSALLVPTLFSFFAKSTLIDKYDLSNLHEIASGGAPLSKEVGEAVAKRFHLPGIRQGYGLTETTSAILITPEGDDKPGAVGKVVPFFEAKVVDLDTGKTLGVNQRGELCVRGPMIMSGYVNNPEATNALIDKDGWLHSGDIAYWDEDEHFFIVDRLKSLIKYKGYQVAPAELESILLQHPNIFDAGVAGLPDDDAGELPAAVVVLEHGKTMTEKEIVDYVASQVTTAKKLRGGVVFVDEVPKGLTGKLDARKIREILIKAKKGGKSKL
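Purified P. pyralis luciferase (10nM final) with 10uM D-luciferin and 10uM ATP (Km levels) in 50mM Tris acetate pH 7.5, 10mM Mg acetate, 0.01% Tween-20, 0.05% BSA; qHTS 6-point titration, ~60 µM downward; luminescence read.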
Numbers stand for hits; i = inactive; ? = inconclusive; nt = not tested or not shown. Compounds with a hit are over-represented: about 7.4% of the library has one in this group of screens. Calls come from the whole dose curve; as a rule, active = well fitted curve in the direction sought with a large enough effect; inconclusive = small, poorly fitted or top-dose-only effect, or another doubt; inactive = no such curve, though single readings can be large; an effect the other way counts as inactive or inconclusive.

SMILES	ELG1 genotoxic	SMN2 splice up	p53 reactivation	NPC1 promoter act	Rab9 promoter act	FLuc counter
Cc1ccc(-c2nn(-c3ccccc3)cc2CNCc2ccccc2)cc1	i	i	i	i	i	i
COCC1CCN(Cc2nc(-c3ccc4c(c3)OCO4)no2)C1 (stereo not given)	?	nt	i	?	2.82µM	?
O=C(Nc1ccncc1)Nc1cccc(Cl)c1	i	nt	i	i	i	?
CC(C)CN(CCCNC(=O)CN1N=C(c2ccccc2)CCC1=O)CC(C)C	nt	nt	nt	nt	nt	i
CSc1ccc(CCNC(=O)Cn2ccc3cc(S(=O)(=O)N4CCCCCC4)ccc32)cc1	nt	nt	nt	nt	nt	i
COc1ccc2c(c1)O/C(=C\c1sccc1C)C2=O	18.4µM	?	?	?	?	0.169µM
CCOCCn1ccc2c(OCC(=O)NCc3ccc(F)cc3)cccc2c1=O	nt	nt	nt	nt	nt	i
COc1ccc(/C=C/C(=O)Nc2cccc(C(C)=O)c2)cc1	i	11µM	?	?	?	0.95µM
COC(=O)c1ccccc1NC(=O)c1sc(Cl)nc1C	i	nt	i	i	i	?
COc1ccccc1NC(=O)Nc1ccc2c(c1)nc(C)n2C	?	13µM	i	0.63µM	0.56µM	1.5µM
CCOCCCNC(=O)C(c1ccc(OC)cc1)N(Cc1cccs1)C(=O)c1ccc(NC(C)=O)cc1 (stereo not given)	nt	i	nt	nt	nt	i
CN1CCN(c2ccccc2NC(=O)c2ccc(N3CCCCC3)c([N+](=O)[O-])c2)CC1	i	i	i	i	i	i
CC(=O)n1cc(/C=N/NC(=O)c2ccc([N+](=O)[O-])cc2)c2ccccc21	i	nt	i	i	i	6.7µM
Cc1ccc(-c2noc(-c3cc(-c4ccc(F)cc4)n[nH]3)n2)cc1	nt	nt	nt	nt	nt	i
Cc1ccc(C(=O)N/N=C/c2c[nH]c3ccccc23)o1	?	nt	i	i	i	24µM
COc1ccc2c(=O)ccoc2c1	nt	i	nt	nt	nt	nt
COc1cccc(NC(=O)c2ccccc2)c1	?	nt	?	2.8µM	1.8µM	11µM
CCSc1nnc(NC(=O)/C=C/c2ccco2)s1	?	11.2µM	i	?	3.98µM	i
Cc1ccc(NC(=O)CN(C)S(=O)(=O)c2ccc3nc(C)sc3c2)c(C)c1	nt	i	nt	nt	nt	i
CCOc1ccc(C(=O)/C=C/c2cn(CN3CCN(C)CC3)c3ccccc23)cc1	i	i	i	i	i	17µM
CC(=O)Nc1cccc(-c2csc(NCc3ccco3)n2)c1	?	?	i	i	i	17µM
O=C(N/N=C/c1ccco1)c1ccc(Br)o1	i	i	i	i	i	i
COc1cccc(Nc2nc(N)nc(CCl)n2)c1	i	nt	i	i	i	21.3µM
COC(=O)c1ccc(-c2noc(CN3C[C@H]4CC[C@H]3C4)n2)cc1	?	nt	i	?	?	21µM
CCOc1cnc(-c2c(-c3c(F)cccc3Cl)noc2C)o1	i	i	i	i	i	i
SMILES	ELG1 genotoxic	SMN2 splice up	p53 reactivation	NPC1 promoter act	Rab9 promoter act	FLuc counter
COC(=O)[C@@H]1C[C@@]2(O)[C@@H](O)[C@@H](O)[C@@H](O)C[C@H]2N1Cc1ccc(N2CCOCC2)cc1	nt	i	nt	nt	nt	nt
O=C(Nc1ccccc1F)Nc1cccc2ccc(O)cc12	i	nt	i	i	?	16.9µM
COc1ccc(NC2=NCCCCC2)cc1	i	nt	i	i	i	i
CCOc1ccccc1NC(=O)c1sc2nc(C)cc(C)c2c1N	nt	i	nt	nt	nt	i
O=C(Nc1cccc(-c2nc3cc(Cl)ccc3o2)c1)c1ccc(F)cc1	nt	nt	nt	nt	nt	i
Cc1ccc(N(C)S(=O)(=O)c2ccc3[nH]c(=O)ccc3c2)cc1	nt	nt	nt	nt	nt	8.5µM
CCn1cnc2cc(NCc3nc4ccccc4n3Cc3ccccc3)ccc21	?	?	nt	3.5µM	2.8µM	5.4µM
COc1ccc(N2CC(C(=O)Nc3nc(-c4ccccc4)c(C(C)=O)s3)CC2=O)c(OC)c1 (stereo not given)	i	nt	i	i	i	i
COc1ccccc1NC(=O)C1=C(C)Nc2nc(SCc3cccc(F)c3)nn2C1c1ccc(C(=O)O)cc1 (stereo not given)	nt	i	nt	i	i	?
O=S(=O)(c1cccs1)N1CCN(Cc2nc3ccccc3s2)CC1	i	i	?	i	i	17µM
CCC1CCCCN1C(=O)COC(=O)c1ccc(Br)o1 (stereo not given)	i	nt	i	i	i	i
COc1cccc(C(=O)OCC(=O)N2CCc3ccccc32)c1OC	?	nt	i	i	i	11µM
Cc1nn(-c2ccc(N3CCCC3)nn2)c(C)c1CCC(=O)NCc1ccc(OC(C)C)cc1	nt	nt	nt	nt	nt	i
CCN1C(=O)c2cccc3c(NC(=O)c4ccc(S(=O)(=O)N5CCOCC5)cc4)ccc1c23	?	?	i	i	i	i
O=C(OCCN1CCCCC1)c1cccc(Cl)c1	i	nt	nt	i	i	i
COc1ccccc1/C=C/C=N/Nc1cccc(C(=O)O)c1	0.651µM	nt	i	0.112µM	0.126µM	0.536µM
O=C(Nc1ccc(F)cc1)c1ccccc1F	nt	i	nt	nt	nt	21µM
O/N=C1\CCCc2ccccc21	i	nt	i	i	i	i
Cc1ccc(NC(=O)c2sc3ncnc(N(C)C4CCCCC4)c3c2C)cc1	nt	nt	nt	nt	nt	i
CCCCNC(=O)c1ccc2c(c1)ncn2C1CCCC1	?	i	i	i	i	17µM
COc1cc([N+](=O)[O-])ccc1N=Nc1c(N)[nH]n(-c2ccccc2)c1=O	i	i	i	i	?	?
c1ccc2cc(Sc3ncnc4c3oc3ccccc34)ccc2c1	i	i	?	?	?	17µM
CC1CC(=O)c2cnc(Nc3cccc(C(F)(F)F)c3)nc2C1 (stereo not given)	i	i	i	i	?	?
NNc1ncnc2c1cnn2-c1ccccc1	i	i	?	i	i	?
COc1ccc(CNC(=O)C(=O)Nc2ccc(OC)cc2OC)cc1	nt	i	nt	nt	nt	i
SMILES	ELG1 genotoxic	SMN2 splice up	p53 reactivation	NPC1 promoter act	Rab9 promoter act	FLuc counter
C/C(=N\NC(=O)c1c[nH]c2ccccc12)c1ccco1	7.94µM	14.1µM	?	5.62µM	3.98µM	12µM
O=C(Nc1ccc(Br)cc1)c1cc2ccccn2n1	?	nt	i	0.562µM	0.316µM	0.953µM
COc1cccc(C(=O)O/N=C(\N)c2ccccn2)c1	?	nt	nt	2.5µM	3.2µM	0.076µM
O=C(COC(=O)c1cc(-c2cccs2)nc2ccccc12)c1ccc(F)cc1	nt	i	nt	nt	nt	?
COc1cc(OC)c2c(c1Cl)O[C@@]1(C2=O)[C@H](C)CC(=O)C[C@@H]1OC	nt	i	nt	nt	nt	nt
O=C(CSc1nnc(SCc2ccc(Cl)cc2)s1)N/N=C/c1ccc(C(=O)O)cc1	i	nt	i	i	i	1.35µM
